Laboratory results from PubChem BioAssay AID686978 (National Center for Advancing Translational Sciences (NCATS), 2013).
“And” between values parts separate entries of the source, which are not always exact repeats. Identical values can stand only once. Among all 420,000 compounds or so, about 64,000 (15%) were called active. Another 27% or so got no clear call; they are omitted. Only a sample is shown. Values without a mark were called inactive. Calls come from the whole dose curve; as a rule, active = well fitted inhibition curve with a large enough effect; inconclusive = small, poorly fitted or top-dose-only effect; inactive = flat fitted curve, though single readings scatter. Peptide text beside a SMILES is read from it.

assay: qHTS for Inhibitors of human tyrosyl-DNA phosphodiesterase 1 (TDP1): qHTS in cells in absence of CPT; conditions: DT40 Tdp1-/- hTDP1 cells, no CPT, ATP luminescence, 48 h; activity change, negative = growth inhibition: at 46.2 µM (top of the series); note: nearly all actives have a fitted effect of over 55% in size
Procedure, shortened: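 No-CPT arm: Tdp1-/-;hTDP1 DT40 cells (400/well) plus compounds, incubated ≥48 hr at 37 °C. Readout CellTiter-Glo luminescence.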
% is set by controls: 0 for no effect and ±100 for the full control effect; potency is the fitted concentration of half-maximal effect.

| Compound | activity change, negative = growth inhibition | Potency |
| --- | --- | --- |
| CCC(=O)N1c2ccccc2NC2=C(C(=O)CCC2)C1c1ccco1 (configuration not stated) | -2.89% |  |
| Cc1ccccc1NC(=O)Cc1nc(COC(=O)c2cccnc2Cl)cs1 | -10.3% |  |
| COc1ccc(O)c(/C=N/N=C/c2cccc([N+](=O)[O-])c2)c1 | 7.16% |  |
| CC(=O)c1c(C)n(-c2ccc(N(C)C)cc2)c2ccc(OCC(N)=O)cc12 |  | 23.1 µM (active) |
| Cn1c(-c2ccco2)nc2cc3ccccc3cc21 |  | 20.6 µM (active) |
| CS(=O)(=O)c1ccc(C(=O)NNC(=O)c2cccs2)cc1 | 16.7% |  |
| O=C(OCC(=O)N1CCCC1)c1ccc(Cl)nc1 | 0.594% |  |
| CCC(C)(C)NC(=O)C(c1ccccn1)N(C(=O)c1csnn1)c1ccccc1 (configuration not stated) | -21.4% |  |
| CCCCCN(C(=O)NC(=O)Nc1ccccc1OC)S(C)(=O)=O | -17.8% |  |
| CSc1ncc(C(=O)NCc2ccccc2Cl)c(C(F)(F)F)n1 | -28.9% |  |
| C=CCN(CC=C)CCOc1ccccc1[N+](=O)[O-] | -28.7% |  |
| O=C(c1cc(-c2cccs2)on1)N1CCCCC1 | -7.2% |  |
| O=S(=O)(c1ccccc1)c1nc(-c2ccccc2F)oc1NCc1cccnc1 | 5.86% |  |
| O=C(c1csnn1)N1CCC2(CC1)CN(c1ncccn1)C2 | -14.4% |  |
| CCOC(=O)C1CCCN(C(=O)c2ccc(C)c(F)c2)CC1 (configuration not stated) | -10.2% |  |
| Cc1cc(C)cc(NC(=O)CN2C(=O)c3ccccc3C2=O)c1 | -10.3% |  |
| CCC1=Nc2cc(C(=O)NCC(C)c3ccccc3)ccc2Sc2ccc(C)cc21 (configuration not stated) |  | 23.1 µM (active) |
| CC(=O)NC(c1cccc(F)c1)c1nc(-c2cccc(F)c2)cs1 (configuration not stated) | -20.2% |  |
| Cc1ccc(NC(=O)C(C)Sc2nnc(C3CC3)n2C2CC2)cc1S(=O)(=O)N1CCOCC1 (configuration not stated) | 15% |  |
| CCc1ccc(-c2nc(SCC(=O)NC3CCCC3)n[nH]2)cc1 |  | 23.1 µM (active) |
| COc1c(Cl)cc(C(=O)Nc2ccc(Cl)cn2)cc1Cl | -47.3% |  |
| CC1C(=O)Nc2ccc(S(=O)(=O)N3CCN(c4ccccc4F)CC3)cc2NC1=O (configuration not stated) |  | 20.6 µM (active) |
| Cc1cc2ccccn2c1C(=O)c1cccc(S(=O)(=O)N2CCOCC2)c1 |  | 16.4 µM (active) |
| CC(CN1CCC(n2nccc2NC(=O)C2CCCC2)CC1)c1ccccc1 (configuration not stated) | -3.11% |  |
| CCC(Sc1nncn1C)C(=O)Nc1nnc(-c2ccc(Cl)cc2)s1 (configuration not stated) | -15.8% |  |

| Compound | activity change, negative = growth inhibition | Potency |
| --- | --- | --- |
| CC(C)N(c1ccccc1)c1ncnc(NCCC(=O)O)c1[N+](=O)[O-] | -3.06% |  |
| O=C(Cc1ccccc1)N1CCN(S(=O)(=O)c2ccc([N+](=O)[O-])cc2)CC1 | -11.9% |  |
| COc1ccccc1Oc1ccc(N2CC(C(=O)OCC(=O)c3ccc(F)cc3)CC2=O)cc1 (configuration not stated) | -21.1% |  |
| CN(CCN1CCOCC1)Cc1nc(-c2ccc3c(c2)OCO3)no1 | 2.13% |  |
| CC(C)C[C@@H](NC(=O)[C@H]1CCCN1C(=O)Cc1ccccc1)C(N)=O (HELM PEPTIDE1{[O=C(Cc1ccccc1)[*:2]].[dP].[dL].[am]}$$$$V2.0) | 6.33% |  |
| CCOC(=O)C1CCN(S(=O)(=O)c2ccc3c(c2)N(C(C)=O)CCO3)CC1 | 7.33% |  |
| CCOC(=O)c1[nH]c2c(c1-c1ccccc1)C(=O)CC(c1ccc(Cl)cc1)C2 (configuration not stated) | -6.33% |  |
| O=C(COC(=O)c1ccc(Br)o1)NC12CC3CC(CC(C3)C1)C2 | -6.16% |  |
| Cc1cc(=O)c2ccc(NC(=O)c3ccccc3)cc2[nH]1 | 10.8% |  |
| O=C(CNC(=O)c1ccc2ccccc2c1)Nc1ncccc1O | 14.5% |  |
| Nc1c(Cl)cc(S(N)(=O)=O)cc1S(N)(=O)=O | -12.3% |  |
| O=S(=O)(Nc1cccc(-c2ccc(N3CCOCC3)nn2)c1)c1ccc(Cl)c(Cl)c1 | -20.1% |  |
| O=C(c1ccc2c(c1)N(Cc1ccc(F)cc1)C(=O)c1ccccc1S2(=O)=O)N1CCN(c2ccccn2)CC1 |  | 18.4 µM (active) |
| COc1ccc(NC(=O)[C@H](NC(=O)[C@@H]2Cc3ccccc3CN2)c2ccccc2)cc1 | 8.27% |  |
| Cc1cccc(-n2c(O)c(C=Nc3ccccc3N)c(=O)[nH]c2=O)c1 | -6.79% |  |
| O=[N+]([O-])c1ccccc1S(=O)(=O)Nc1cccc2cccnc12 |  | 2 µM (active) and 2.59 µM (active) |
| O=c1[nH]nc(Cc2ccccn2)c2ccccc12 | 6.26% |  |
| CCc1ccccc1NC(=O)c1cccs1 | -14% |  |
| Cc1ccnc(NC(=O)CCCOc2ccccc2)c1 | -0.626% |  |
| Cc1cc(C)c2nc(N3CCC(C(=O)NCCN4CCOCC4)CC3)sc2c1 | -6% |  |
| O=C(NCCCc1ccccc1)C(=O)c1c[nH]c2ccccc12 | -16.1% |  |
| COc1ccc(/C=N/n2c(C)cc(C)cc2=O)cc1 | -9.69% |  |
| O=C(Nc1cccc(F)c1)[C@@H]1CCCN1 | 7.69% |  |
| CCOC(=O)c1ccc(NC(=O)Cn2cc(S(=O)(=O)Cc3ccccc3F)c3ccccc32)cc1 | -26.3% |  |
| O=C(O)CN1C(=O)CC(Cc2ccccc2)C1=O (configuration not stated) | -0.391% |  |

| Compound | activity change, negative = growth inhibition | Potency |
| --- | --- | --- |
| CCCOc1cc(C)c(S(=O)(=O)n2nnc3ccccc32)cc1C | -14.5% |  |
| CC(=O)Nc1ccc(NC(=O)COc2ncnc3ccccc23)cc1 | -12.7% |  |
| CCOc1ccc(C(=O)CCN2CCOCC2)cc1 |  | 20.6 µM (active) |
| Cc1occc1C(=O)N1CCCc2ccccc21 | -3.66% |  |
| O=C(Cc1c(F)cccc1Cl)N1CCN(C(=O)c2ccco2)CC1 | -11.5% |  |
| CCOc1cc(N2CCOCC2)c(OCC)cc1NC(=O)c1ccc(C)s1 |  | 2.06 µM (active) |
| O=C(Nc1cccc(Cl)c1)OCc1ccccn1 | 3.36% |  |
| Cc1nnc(SCC(=O)N2CCc3ccccc32)n1-c1ccccc1 | -15.9% |  |
| COc1ccc(-c2[nH]ncc2CN(C)Cc2c(C)n[nH]c2C)c(OC)c1 | 2.69% |  |
| Cc1ccc(/C=N/NC(=O)CSc2nc3ccccc3o2)cc1 |  | 23.1 µM (active) |
| O=S(=O)(NCc1ccccn1)c1ccc(Br)s1 | -29.1% |  |
| Cc1ccc(S(=O)(=O)N2CCCC2C(=O)NCc2ccco2)cc1 (configuration not stated) | -18.4% |  |
| Cc1ccc(S(=O)(=O)NCC(=O)Nc2ccc3c(c2)OCCO3)cc1 | -13.1% |  |
| CCCNC(=O)COc1coc(CN2CCN(Cc3ccccc3)CC2)cc1=O | 11.7% |  |
| COc1ccc(OCC(=O)NCCc2ccc(S(N)(=O)=O)cc2)cc1 | 0.22% |  |
| O=C(NC1CCN(Cc2ccccc2)CC1)c1cc(Br)c(Br)[nH]1 |  | 16.4 µM (active) |
| CC(=O)c1c(C)[nH]c(C(=O)OCC(=O)Nc2c(C)cccc2C)c1C |  | 13 µM (active) |
| COc1ccc2sc(-c3ccc(N(C)C)cc3)c(-c3ccc4cc[nH]c4c3)c2c1 | -18% |  |
| CCS(=O)(=O)n1nc(-c2ccccc2)nc1SCc1ccccc1 | -12.3% |  |
| Cc1cccc(NC(=O)CSc2nnc(-c3ccco3)o2)c1 | 4.91% |  |
| CC1C(c2ccccc2)=[N+]([O-])C2(CCCC2)N1O (configuration not stated) | -1.92% |  |
| COc1ccc(-c2ccc(C(=O)NCCN3CCOCC3)c3occc23)c(C)c1 |  | 20.6 µM (active) |
| Cc1cc(C)n2nc(C(=O)NC(C)(C)C)nc2n1 | -2.42% |  |
| CC(=O)O[C@H]1CC[C@@]2(C)C(=CC[C@@H]3[C@@H]2CC[C@]2(C)C(c4cccnc4)=CC[C@@H]32)C1 | -23.6% |  |
| COc1cccc(-c2cc3nc4c(c(N5CCC6(CC5)OCCO6)n3n2)CCCC4)c1 |  | 20.6 µM (active) |

| Compound | activity change, negative = growth inhibition | Potency |
| --- | --- | --- |
| O=C(CN1C(=O)C2C3C=CC(C3)C2C1=O)NCCc1ccccc1Cl (configuration not stated) | -9.82% |  |
| Cc1nc2c(OCc3cccc(Cl)c3)cccn2c1N(C)CC1CC1 |  | 20.6 µM (active) |
| Cc1cc(C)c2c(n1)sc1c(=O)n(-c3ccccc3)c(=O)[nH]c12 | -7.07% |  |
| Cc1nc(C)c2c(c1C(F)(F)F)-c1ccccc1C2(F)F | -11.9% |  |
| O=C(Nc1ccc(N2CCOCC2)c(Cl)c1)c1ccc(S(=O)(=O)N2CCOCC2)cc1 |  | 14.6 µM (active) |
| Cc1ccc(Nc2nc(Cl)c(C=O)s2)cc1 |  | 23.1 µM (active) |
| CCOC(=O)C(=CNc1cccc(C)n1)C(=O)OCC | -0.363% |  |
| O=C(CSc1nc2ccccc2c(=O)n1-c1ccccc1F)N1CCOCC1 | -4.22% |  |
| CN(Cc1ccccn1)Cc1nc(-c2ccc(Cl)cc2)no1 | 5.98% |  |
| Cc1cc(/C=N/n2cnnc2)c(C)n1-c1cccc(C(=O)O)c1 | -0.81% |  |
| CCn1c(/C=C/c2ccc([N+](=O)[O-])o2)nc2ccccc2c1=O |  | 2.59 µM (active) |
| C[n+]1cccc(C(=O)O)c1 | -1.14% |  |
| Cc1cccc(NC(=S)N2CCCC(c3nc4ccccc4[nH]3)C2)c1 (configuration not stated) | 7.85% |  |
| CC(C)Cn1c(CN(Cc2ccccc2)Cc2ccccc2)nc2c1c(=O)n(C)c(=O)n2C |  | 14.6 µM (active) |
| CCN(CC)S(=O)(=O)c1ccc(C(=O)N2CCN(C3=NS(=O)(=O)c4ccccc43)CC2)cc1 | 9.61% |  |
| CCC(C(=O)Nc1ncccn1)(C(F)(F)F)C(F)(F)F | -8.1% |  |
| COc1ccccc1N(CC(=O)Nc1ccc(C(F)(F)F)cc1)S(C)(=O)=O | 4.9% |  |
| COc1ccc(NC(=O)CSc2nc(N)c(-c3ccccc3)c(=O)[nH]2)cc1 | 3.54% |  |
| CCC(CC)C(=O)Nc1ccc(S(=O)(=O)Nc2nccs2)cc1 | -15.6% |  |
| COc1cccc(NC(=O)CSc2nnc(Cc3ccc(OC)c(OC)c3)o2)c1 | -0.112% |  |
| CCOc1cccc(-c2nnc(SCC(=O)NC3CC3)n2C)c1 | 16.9% |  |
| CCc1ccccc1NC(=O)NCCN1CCCCC1 | 1.53% |  |
